# In the library only some 1.4% were active in any assay of this set; here they are far more common.
# Mtb MbtI inh: MbtI salicylate synthase inhibition. P9WFX0. purified MbtI enzyme, fluorescence intensity read-out. inhibition, % (concentration not given with the values). 100,000 compounds, 0.89% hits. AID 493033; in the data active means inhibition mostly above about 56%, no sharp cut-off; inactive means mostly below about 77%
# Target sequence (P9WFX0 whole entry, looked up): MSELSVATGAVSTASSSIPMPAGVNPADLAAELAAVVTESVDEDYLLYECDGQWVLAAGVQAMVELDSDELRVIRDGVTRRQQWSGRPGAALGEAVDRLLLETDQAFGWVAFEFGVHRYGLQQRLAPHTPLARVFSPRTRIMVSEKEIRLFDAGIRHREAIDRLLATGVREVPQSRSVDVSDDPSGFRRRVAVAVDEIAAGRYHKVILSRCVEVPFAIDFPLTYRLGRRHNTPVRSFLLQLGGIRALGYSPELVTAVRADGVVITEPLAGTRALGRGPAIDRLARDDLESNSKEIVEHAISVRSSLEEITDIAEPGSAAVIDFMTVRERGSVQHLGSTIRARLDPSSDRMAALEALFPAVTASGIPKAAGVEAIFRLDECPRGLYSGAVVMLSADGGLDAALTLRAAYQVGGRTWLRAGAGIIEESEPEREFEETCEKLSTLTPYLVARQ
# AID504770: growth inhibitors of E. coli YBA685 in a screen for V. cholerae RctB (chromosome II replication) inhibitors. E. coli YBA685 rctB-dependent plasmid, OD600 growth, 3 h; stronger effect = lower value. z-score (concentration not given with the values). 130,000 compounds, 0.27% hits. AID 504770; in the data active means z-score below about -2, passing the limit was not always enough
# MenB inh: Mtb MenB enzyme inhibition; P9WNP5; MenB enzyme assay, absorbance read-out; inhibition, % (concentration not given with the values); 100,000 compounds, 0.43% hits; in the data active means inhibition above about 21%, passing the limit was not always enough
# PV pol inh: poliovirus RNA polymerase inhibition; P03300; poliovirus polymerase elongation, fluorescence polarization; stronger effect = lower value; % elongation, % (compound at 16.7 µg/mL); 150,000 compounds, 0.66% hits; AID 588519; in the data active means % elongation below about 90%
# Hits are given with their value; 0 = inactive; - = not tested or not shown; ! = a repeat was not active.
SMILES,Mtb MbtI inh,AID504770,MenB inh,PV pol inh
O=C1NCCN1CCNS(=O)(=O)c1ccc2ccccc2c1,-,0,0,0
CCOc1ccccc1-c1n[nH]c(=S)n1N,0,0,0,83
O=C(CSc1nnc(-c2cccs2)o1)Oc1ccccc1,-,-,-,0
N#Cc1c(-c2cccs2)cc(-c2ccc(C(=O)O)cc2)nc1SCc1cccs1,-,0,0,78
CSc1ncc2c(n1)-c1ccccc1N(Cc1ccccc1)S2(=O)=O,-,-,-,-15.0
Cc1ccc(C=C2C(=O)NC(=O)NC2=O)cc1,0,-4.7,0,0
Nn1c(COc2ccccc2)n[nH]c1=S,95,0,0,80
S=C=NCCc1ccccc1,65,0,0,89
CC1Cc2ccccc2N1C(=O)Cn1ncc(Cl)c(Cl)c1=O (stereo not drawn),0,0,0,0
O=C1C=C(Nc2ccc(F)c(C(F)(F)F)c2)c2ccccc2C1=O,-,0,0,62
CCn1c2ccccc2c2cc(NC(=O)C(C)OC(=O)c3cccn3C)ccc21 (stereo not drawn),0,0,0,20
COc1ccc(C2CC(=O)c3cc(-c4nc(-c5cccc([N+](=O)[O-])c5)cs4)c(=O)n(-c4ccccc4N)c3C2)cc1 (stereo not drawn),-,-,-,0
NS(=O)(=O)c1ccc(NC(=O)OCC(F)(F)F)cc1,0,0,0,0
O=c1c2ccccc2nc(-c2ccco2)n1-c1nccs1,0,0,42,0
CCOC(=O)c1c(N2C(=O)CCC2=O)sc2c1CCCC2,-,0,-,-
COC(=O)c1c(N2C(=O)CCC2=O)sc2c1CCCC2,0,-3.2,0,0
O=C1COc2ccc(-c3csc(-n4nccc4C(F)(F)F)n3)cc2N1,0,0,0,87.0
O=C(Nc1nc(CSc2nc3ccccc3s2)cs1)C1CC1,0,0,0,83
Cc1cc2c(cc1S(=O)(=O)CCC(=O)N(C)C1CCCCC1)OCC(=O)N2,-,-,-,0
O=S(=O)(Nc1ccccc1-c1ccccc1)c1cccs1,0,0,51.9,0
NS(=O)(=O)c1ccc(NC(=O)CSc2ncccn2)cc1,0,0,0,0
Cc1cc(=S)nc(C(C)C)[nH]1,90.7,0,0,0
O=c1cc(CSc2ccc(Cl)cc2)[nH]c(=S)[nH]1,58,0,0,0
CCOc1ccc(C(=S)N2CCCC2)cc1,0,0,0,0
NNC(=O)c1cc2ccccc2[nH]1,0,0,0,0
SMILES,Mtb MbtI inh,AID504770,MenB inh,PV pol inh
C=CCNC(=S)Nc1ccccc1,0,0,0,0
Cc1ccc(S(=O)(=O)N2CCCCC2C(=O)NC(C)c2ccc3c(c2)OCCO3)cc1 (stereo not drawn),0,-2.1,0,0
N#CCSc1nnnn1-c1cccnc1,0,0,0,0
CC1CN(Cn2nc(-c3ccc(Br)o3)n(Cc3ccccc3)c2=S)CC(C)O1 (stereo not drawn),0,0,0,0
Cc1sc2ncn(CC(=O)NCc3ccccn3)c(=O)c2c1S(=O)(=O)N1CCN(c2ncccn2)CC1,0,0,0,0
Cc1nn(C)c2c1c(-c1ccccc1)cc(=O)n2CC(=O)NC(C)C,-,-,-,0
CNC(=S)NNc1ncc(C(F)(F)F)cc1Cl,0,0,0,0
O=C1c2ccccc2-c2n[nH]c3cccc1c23,0,0,0,0
O=C(COc1ccccc1)Nc1ccc(S(=O)(=O)N(Cc2ccccc2)c2ccccc2)cc1,-,-,-,0
CCOC(=O)c1sc(=N)n(CC(=O)c2ccc(F)cc2)c1C,0,0,0,1.0
NCCn1ccc2ccccc21,0,0,0,0
CCOc1ccc2c(c1)NC(c1ccc(C)o1)=NC(c1cccs1)=N2,0,0,0,0
O=C1NCCNC1CC(=O)N1CCN(c2ccccc2)CC1 (stereo not drawn),0,0,0,0
CCN(CC)c1nc2n(c(=S)n1)CCS2,0,0,30,0
CC(C)(C)c1ccc(-c2nnc(-c3ccc(N4CCOCC4)cc3)o2)cc1,0,0,35,0
O=C(CSc1ccc(Cl)cc1)c1ccco1,61.1,0,-,0
Cc1cc(C)c(C)c(S(=O)O)c1C,0,0,0,83
Cc1nnsc1C(=O)Nc1ccc(-c2cn3c(n2)SCC3)cc1,-,0,-,-
N#CC1=C(N)SC(N)=C(C#N)C1c1ccc(O)cc1,83.3,0,0,0
Cc1ccc(-n2c(C)cc(C(=O)COc3ccc(C#N)cc3)c2C)cc1,0,0,0,0
O=C(Cc1ccccc1Cl)NC1(O)C(=O)c2ccccc2C1=O,0,0,0,83
Cc1cnc(C(=O)N(CC(=O)Nc2cccc(C)c2C)CC2CCCO2)cn1 (stereo not drawn),0,0,0,0
Nc1n[nH]c2cc(=O)[nH]c(O)c12,0,0,0,5.0
Nc1cc(Cl)c(N2CCOCC2)cc1N1CCOCC1,-,0,-,-
O=C(Nc1ccc(NC(=O)c2ccccc2O)cc1)c1ccccc1,-,0,-,-
SMILES,Mtb MbtI inh,AID504770,MenB inh,PV pol inh
Cc1ccc2c(c1)c(=O)c1ccccc1n2CCCC(=O)Nc1ccc(Cl)c(Cl)c1,-,-,-,0
CCC(C)N1CCN(C2CCCCC2)CC1 (stereo not drawn),0,0,44,0
CCc1ccccc1NC(=O)C(=O)c1cc(C)n(-c2ccccc2F)c1C,-,-,-,0
CCOc1ccc(NC(=O)Cn2c(=O)n(CC(=O)NCCc3ccccc3)c(=O)c3sccc32)cc1,-,-,-,81.0
COc1cc(-c2nnc(-c3ccc(N4CCOCC4)cc3)o2)cc(OC)c1OC,0,0,0,0
CN1CCN(S(=O)(=O)c2ccc(Br)cc2)CC1,-,0,0,0
Cc1ccc(Cn2nnc3c(C)nn4c(-c5cccnc5)nnc4c32)cc1,0,0,0,0
CC1=C(O)C(=O)C=C2C1=CC=C1[C@@]2(C)CC[C@@]2(C)[C@@H]3C[C@](C)(C(=O)O)CC[C@]3(C)CC[C@]12C,102.7,0,0,0
N#Cc1c(=O)n(O)c2ccccc2[n+]1[O-],0,-4.35,0,0
C[N+](C)(Cc1ccccc1)Cc1ccccc1,-,0,0,0
CCc1ccc(NC(=O)Cn2c3ncccc3c(=O)n2-c2ccc(C)c(C)c2)cc1,-,-,-,0
Cc1cc(C)cc(NC(=O)/C=C\C(=O)O)c1,0,0,0,0
COC(=O)CSc1ncc(C#N)c(N)n1,0,0,0,0
CCc1nnc(SCC(=O)N(CC)c2ccccc2)c2cc3oc(C)cc3n12,-,-,-,0
Cn1cccc1/C=C/C(=O)O,0,0,0,76.0
O=C(NCc1ccc2c(c1)OCO2)c1ccc2c(=O)n(Cc3ccccc3)c(=S)[nH]c2c1,0,0,0,0
CN(Cc1ccccc1)S(=O)(=O)c1ccc2c(c1)C(=O)NCC(=O)N2,-,0,-,-
O=c1c(Br)cccc(Br)c1O,0,-3.55,0,0
CC(C)CN(C(=O)c1ccncc1)c1nc2ccccc2s1,71.2,0,0,87.0
O=C(COCc1nc2ccccc2s1)Nc1ccc(-c2nnc3n2CCCCC3)cc1,0,0,0,89
CCN(CC)Cn1c(=S)oc2ccc(Cl)cc21,64,0,0,0
COC(=O)c1c(-c2cccs2)csc1NC(=O)COc1ccccc1,-,-,-,66
CCOC(=O)CCSc1n[nH]c(=S)s1,85.0,0,0,0
CC(=O)Oc1ccc(-c2ccc(C(=O)O)cc2)cc1C,0,0,-,0

# Source: PubChem
